Shown is part of a subset that was picked to be rich in hits.
Sa helicase inh – inhibitors of S. aureus replicative helicase, primary screen, biochemical, fluorescence unwinding readout | replicative DNA helicase (DnaC/DnaB), Staphylococcus aureus | purified S. aureus helicase, fluorescence unwinding assay | inhibition, % (concentration not given with the values) | hit rate 0.05% among 120,000 | AID 485395, 2010; in the data active means inhibition above about 25%, passing the limit was not always enough;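 further: 0% = mean of negative control wells and 100% = mean of positive control wells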
Sa growth 42C – S. aureus growth inhibition at 42 and 30 °C, primary screen, LtaS inhibitor project, RN4220, two temperatures | hit rate 0.53% among 170,000 | OD600, 20 h, 42 °C; active compounds read low | relative growth, % (concentration not given with the values);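 active means relative growth at most 50% at the other temperature and 20+ points below 30 °C, or under 10% at both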
* = called active by the depositor; x = no result given; ! = repeats disagree.

SMILES	Sa helicase inh	Sa growth 42C
N#CC(C(=O)C1COc2ccccc2O1)c1nc2ccccc2s1 (stereo unspecified)	-2	152
O=S(=O)(c1cc(Cl)ccc1Cl)N1CCCC1	1	49*
CCN(CC)S(=O)(=O)c1cccc(C(=O)OCC(=O)c2ccc3c(c2)OCO3)c1	2	92
O=C(Cc1ccc(F)cc1)N1CCC(c2nc3c(nnn3Cc3ccc(F)cc3)c(=O)[nH]2)CC1	x	57
CN(C)CCNc1nc(-c2noc(NCCN(C)C)n2)no1	6	83
COc1nc2c(c(=O)n(C)c(=O)n2C)n1C	5	86
CN(C)c1ccc2sc(=S)[nH]c2c1	-9	44
CCn1c(=O)cc(Nc2ccc(C)c(C)c2)[nH]c1=O	-23	2.4*
CCSc1nc(C(F)(F)F)nc2ccccc12	-3	81
Oc1nc2c(Cl)c(Cl)c(Cl)cc2o1	30	-1.2*
COc1ccc(C2N3CC(C)(C)CN23)cc1OC (stereo unspecified)	18	95
O=C(CC1Sc2ccccc2NC1=O)OCC(=O)N1CCN(S(=O)(=O)c2ccccc2)CC1 (stereo unspecified)	10	86
CC(C)Nc1ccc(Nc2ccnc3cc4ccccc4cc23)cc1	67*	-1.9*
S=C(Nc1ccc(Cl)c(Cl)c1)NC1CCCC1	x	1.3*
CS(=O)(=O)Nc1ccc(OC(F)(F)F)cc1	-7	93
O=C(Nc1ccc(Cl)cc1)Oc1ccccc1N1CCSCC1	x	117
c1ccc(CCN2CN(Cc3ccccc3)c3nc4ccccc4n3C2)cc1	-8	110
Cc1ccc(S(=O)(=O)NC(=O)Oc2cccc3cccnc23)cc1	8	0.2*
COc1ccc(C2(C(=O)NCCN3CCOCC3)CCCC2)cc1	16	97
NCc1cn(-c2ccccc2)nc1-c1ccccc1	2	86
CCOC(=O)c1ccc(N2CCCC2)cc1	15	104
CN(Cc1coc(-c2ccccc2)n1)Cc1coc(-c2ccccc2)n1	-23	-1.3*
Cn1c(=O)[nH]c(=O)c2[nH]c(Cc3ccccc3)nc21	-2	104
Cc1noc(C)c1C(=O)Nc1nnc(SCC(=O)O)s1	-12	104
Cc1oc2c(c1C(=O)NCc1ccccc1)C(=O)c1ccccc1C2=O	2	20
SMILES	Sa helicase inh	Sa growth 42C
CCOc1cccc(OCC)c2c(C)[n+](C)c(C)c1-2	58*	123
CCCOc1cccc2c1CCN(C)C2=O	7	x
Cc1cccc(CS(=O)(=O)c2ncc(Cl)c(C(=O)NCc3ccccc3)n2)c1	x	1.6*
OCc1ccc(OCc2ccc(F)cc2)cc1	x	113
O=S(=O)(c1ccccc1)c1nc(-c2ccccc2Cl)oc1Nc1ccc(N2CCOCC2)cc1	18	101
C=CC1=C(C(=O)O)N2C(=O)[C@@H](NC(=O)C(=NOCC(=O)O)c3csc(N)n3)[C@H]2SC1	x	-0.2*
Cc1cc(C)[nH]c(=S)n1	-4	77
Cn1c(=O)c2c(nc(N3CCN(c4ccccc4)CC3)n2CCSc2nnnn2-c2ccccc2)n(C)c1=O	8	95
c1c(SSc2cn3c(n2)CCC3)nc2n1CCC2	3	-0.6*
Cc1ccc(S(=O)(=O)/N=C2\C=C(Sc3ncn[nH]3)C(=O)c3ccccc32)cc1	17	2
Cc1ccc(C(C)C)c(OCCn2ccnc2)c1	-19	59
Cc1ccc(/C=C2\CCCC3=C2Nc2nnnn2C3c2ccc(C)cc2)cc1 (stereo unspecified)	9	0.7*
O=C(Nc1ccccc1)Nc1ccc2nnsc2c1	x	2.4*
Cc1ccccc1Cc1c(C)nc2c(-c3ccccc3)c(C)[nH]n2c1=O	x	0.5*
CC(C)(O/N=C(\C(=O)N[C@@H]1C(=O)N2C(C(=O)[O-])=C(C[n+]3ccccc3)CSC12)c1csc(N)n1)C(=O)O (stereo partly specified)	x	69
COCCN1C(=O)c2oc3cc(C)c(C)cc3c(=O)c2C1c1ccc(OCC(N)=O)cc1 (stereo unspecified)	26	98
CN1CCC(N(C)Cc2cc(=O)oc3cc4c(cc23)CCC4)CC1	-2	0.3*
N#CSCC(=O)c1cccs1	1	1.0*
Cc1n[nH]c(C)c1CCCOc1ccccc1	-2	8.3*
COc1ccc2nc(NC(=O)CCNS(=O)(=O)c3cccc4nsnc34)sc2c1	3	85
CCN(CC)c1ccc2c(N3CCCCC3)cc(=O)oc2c1	-10	2.1*
CCN(CC)S(=O)(=O)c1ccc(C(=O)Nc2ncn(Cc3ccccc3)n2)cc1	3	94
Cc1ccc(Oc2ccc3c(c2)C(=O)N(CC(=O)O)C3=O)cc1	4	82
On1c(-c2ccccc2)cc2ccccc21	3	1.6*
CCCn1cnc2cc(NCc3ccncc3)ccc21	10	79
SMILES	Sa helicase inh	Sa growth 42C
CCCC(=O)Oc1c[nH]c2ccccc12	x	3.9*
Cc1cccc(C)c1NC(=O)CSc1ncccc1C(=O)O	-6	96
CCN1/C(=C\C=C2\C(=O)N(C)C(=S)N2C)Sc2ccccc21	-3	81
Cc1[nH]n2c(=O)cc(-c3ccccc3Cl)nc2c1-c1ccccc1	x	32
On1ccccc1=S	11	0.4*
CC1CCc2c(N3CCC(O)CC3)c(F)cc3c(=O)c(C(=O)O)cn1c23 (stereo unspecified)	x	-1.0*
CC1=NN(c2nc3ccccc3s2)C(=O)C1	x	92
Cc1ccc(CNC(=O)c2cccc(Cn3cc(Cl)cn3)c2)cc1	5	90
Cc1cc(OC(=O)/C=C/c2ccc(C)o2)n(Cc2c(Cl)cccc2Cl)n1	8	99
COCc1nnc(NS(=O)(=O)c2ccc(OC)cc2)s1	8	95
Cc1cc(O)c(Cc2cc(Cl)c3cccnc3c2O)c(=O)o1	17	4.0*
COc1cc(C)c(S(=O)(=O)N2CCN(c3cccc(Cl)c3)CC2)cc1C	-10	x
Cc1cc(OC(=O)c2cc(-c3ccc4c(c3)OCCO4)on2)ccc1Cl	x	110
Cc1cc(C)c(NC(=O)c2cn3c4c(c(N5CCN(C)CC5)c(F)cc4c2=O)OCC3C)c(C)c1 (stereo unspecified)	-2	71
COc1cc(/C=N/N2CCCCC2)ccc1OC(=O)c1cccnc1	6	99
CCC(=O)Nc1ccc(-c2nnc3n2CCCCC3)cc1	12	x
Cc1[nH]c2ccccc2c1C(c1ccncc1)N1CCN(C)CC1 (stereo unspecified)	-27	x
CCc1nnc(NC(=O)c2ccc(S(=O)(=O)N(C)c3ccccc3)cc2)o1	10	15
Cc1ccc(CNC(=O)Cn2sc3nc(C)cc(C)c3c2=O)cc1	13	87
FC(F)(F)c1ccc2c(Cl)ccnc2c1	12	92
Oc1c(CN2CCOCC2)cc(Cl)c2cccnc12	-3	1.3*
Cc1nc2c(C(=O)NCc3ccccc3)c[nH]n2c(=O)c1Cl	6	94
Cn1cnnc1SCC(=O)Nc1ccccc1C(=O)Nc1ccc2c(c1)OCO2	-12	97
O=C(Nc1ccc(OC(F)(F)F)cc1)Oc1ccccc1N1CCOCC1	x	3.7*
COc1ccccc1C(=O)CSc1ccc(Cl)cc1	-17	6.6*
Cc1c(C)[n+]([O-])c2ccc3c(non3O)c12	9	1.9*
